Screening data: PubChem BioAssay, National Center for Advancing Translational Sciences (NCATS)
Compounds with a hit are over-represented: about 15% of the library has one in this group of screens.
TDP1 cell noCPT = qHTS for Inhibitors of human tyrosyl-DNA phosphodiesterase 1 (TDP1): qHTS in cells in absence of CPT. DT40 Tdp1-/- hTDP1 cells, no CPT, ATP luminescence, 48 h. Potency, µM (highest dose often 46.2 µM), most hits filed as inhibitors. 15% of 420,000 active. AID 686978, 2013; also: nearly all actives have a fitted effect of over 55% in size
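Chicken DT40 Tdp1-/- cells stably complemented with human TDP1 were seeded at 400 cells/well with DMSO in place of 20 nM camptothecin. After compound pinning, cells grew at least 48 hr at 37 °C; viability read by CellTiter-Glo luminescence.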
TDP1 cell CPT = growth inhibition of DT40 Tdp1-/-;hTDP1 cells with camptothecin (screen for TDP1 inhibitors). chicken DT40 Tdp1-/-;hTDP1 cells + 20 nM CPT, ATP luminescence, 48 h. 12% of 420,000 active. AID 686979. Potency, µM (titrated, usually from 46.2 µM), actives largely listed as inhibitors; also: nearly all actives have a fitted effect of over 55% in size
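Chicken DT40 Tdp1-/- cells complemented with human TDP1, 400 cells/well, exposed to compounds plus 20 nM camptothecin for at least 48 h at 37 C; viability read as ATP content by CellTiter-Glo luminescence.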
ELG1 DNA repair = blocks ELG1-dependent DNA repair in HEK293T cells; AID 504467; HEK293T ELG1-luciferase reporter, luminescence, 16 h; DNA damage induced by 5-fluorouridine; Potency, µM (series often up to 46.1 µM), usual class: inhibitors; 2.3% of 330,000 active; also: nearly all actives have a fitted effect of over 55% in size
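HEK293T cells expressing luciferase-tagged ELG1 (2,000/well) received 5-Fluorouridine plus compound or DMSO for 16 hr at 37 °C. Luciferase was read by ONE-Glo luminescence after 30 min at room temperature.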
RORgamma inh = inhibitors of mouse ROR gamma transcriptional activity; Drosophila S2 Gal4-RORgamma UAS-luciferase reporter, 20 h; Potency, µM (highest dose often 53.6 µM), actives largely listed as inhibitors; 5.4% of 310,000 active; also: nearly all actives have a fitted effect of over 60% in size
Target sequence (P51450 whole entry, looked up, the tested form may be a part): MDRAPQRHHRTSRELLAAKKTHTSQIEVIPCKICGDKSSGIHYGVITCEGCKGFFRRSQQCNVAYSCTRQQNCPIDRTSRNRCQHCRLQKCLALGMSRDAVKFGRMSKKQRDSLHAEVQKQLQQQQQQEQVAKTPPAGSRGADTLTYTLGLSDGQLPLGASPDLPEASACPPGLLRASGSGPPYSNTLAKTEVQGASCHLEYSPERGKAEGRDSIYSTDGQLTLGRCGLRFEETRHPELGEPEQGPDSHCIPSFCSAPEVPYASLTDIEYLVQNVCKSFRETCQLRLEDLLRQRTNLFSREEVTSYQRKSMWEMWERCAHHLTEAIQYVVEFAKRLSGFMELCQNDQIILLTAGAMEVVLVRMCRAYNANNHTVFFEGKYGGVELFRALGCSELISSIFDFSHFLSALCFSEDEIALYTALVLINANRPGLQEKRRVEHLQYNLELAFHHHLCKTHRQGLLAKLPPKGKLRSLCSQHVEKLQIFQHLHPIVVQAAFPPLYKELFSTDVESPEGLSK
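Compounds are pin-transferred onto Drosophila Schneider cells expressing a copper-inducible Gal4–ROR gamma transactivation domain fusion. After 1 hr, copper sulfate is added to 700 uM final; luciferase is read 20 hr later.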
Gal4-VP16 FLuc = Gal4-VP16 reporter inhibition counter-screen; 3.5% of 310,000 active; Potency, µM (highest dose often 53.6 µM), most hits filed as inhibitors; Drosophila S2 Gal4-VP16 UAS-luciferase, luminescence, 20 h;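 also: Gal4-VP16 expression switched on by copper sulfate through the metallothionein promoter; nearly all actives have a fitted effect of over 50% in size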
12-LOX inh = ALOX12 (human) lipoxygenase inhibition; P18054; purified 12hLO, xylenol orange hydroperoxide absorbance; Potency, µM (highest dose often 108 µM), hits mostly inhibitors; 1.1% of 580,000 active
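Purified human 12hLO (150 nM final) in 25 mM Hepes, 0.01% Triton X-100, pH 7.0 was preincubated 15 min at room temperature with compound. Then 40 uM arachidonic acid was added, 30 min. Hydroperoxide was read by Fe-XO absorbance ratio 573/405 nm.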
Numbers stand for hits; 0 = inactive; ? = inconclusive; - = no result shown; [ ] = dose if it differs, or a comment. Calls follow the shape of the dose curve; as a rule, active = well fitted curve in the direction sought with a large enough effect; inconclusive = small, poorly fitted or top-dose-only effect, or another doubt; inactive = no such curve, though single readings can be large; an effect the other way counts as inactive or inconclusive.

SMILES | TDP1 cell noCPT | TDP1 cell CPT | ELG1 DNA repair | RORgamma inh | Gal4-VP16 FLuc | 12-LOX inh
COc1ccc2c(CN3CCN(c4ccccc4OC)CC3)cc(=O)oc2c1 | 14.6µM | ? | - | - | - | ?
O=S(=O)(N[C@H]1CO[C@H]2[C@@H]1OC[C@@H]2n1nnnc1Oc1ccc(-n2cncn2)cc1)c1cccs1 | - | - | - | - | - | 0
Cc1nc2cc(NC(C)C(=O)Nc3ccc(OC(F)(F)F)cc3)ccc2o1 (stereo not given) | - | - | - | - | - | 0
CC(=O)c1ccc(OCCCC(=O)N2CCN(S(=O)(=O)c3cccs3)CC2)cc1 | 12µM | ? | ? | 0 | 0 | 0
CCCC[C@@H]1C=C(C(=O)O)[C@H](c2ccc(Cl)cc2)N1S(=O)(=O)c1ccc(C)cc1 | 0 | 0 | 0 | - | - | 0
COc1ccc(NC(=S)N2CCN(Cc3cccc(F)c3)CC2)c(OC)c1 | 21µM | 23µM | 0 | ? | 0 | 0
CC(=O)c1ccc(OCC(C)Oc2ccc(C#N)cc2)cc1 (stereo not given) | 23µM | ? | 0 | ? | ? | 0
COc1ccc(OCC(=O)Nc2cccc(-c3nc4cc(C)ccc4o3)c2)cc1 | - | - | - | - | - | 0
COc1ccc2c(=O)c3c(=O)n(-c4ccccc4)c(-c4ccc(C)cc4)nc3oc2c1 | 18µM | 0 | ? | 0 | 0 | 0
CC(c1ccc(F)cc1)N1CCN(c2oc(C3CC3)nc2C#N)CC1 (stereo not given) | - | - | - | - | - | 0
O=C1c2ccccc2CC[C@H]1CNCCc1ccc(O)cc1 | 13µM | 13µM | - | 14µM | 11µM | 0
Cc1nc2c3c(C)c(C)n(Cc4ccncc4)c3ncn2n1 | - | - | - | - | - | 0
CCOC(=O)Cc1ccc(Nc2nc(NCc3cccs3)nc3ccsc23)cc1 | 20.6µM | 20.6µM | - | - | - | 0
FC(F)(F)c1cccc(-c2noc(CSc3nc4ccccc4o3)n2)c1 | - | - | - | - | - | 0
O=C(CCS(=O)Cc1ccccc1)Nc1ccccc1 (stereo not given) | - | - | - | - | - | 0
Cc1nc2cc(-c3ccccc3)nn2c(C)c1CCC(=O)NC(C)c1ccc2c(c1)OCCO2 (stereo not given) | 18µM | ? | 0 | 0 | 0 | 0
Cc1cccc(N2CCN(C(=O)c3cccc(S(=O)(=O)N4CCCCC4)c3)CC2)c1C | ? | ? | 13µM | - | - | 0
CCCCC(=O)N1c2ccccc2C(C)(c2ccccc2)CC1(C)C (stereo not given) | - | - | - | - | - | 0
COc1cccc(C(=O)NCCS(=O)(=O)NC(C)CCc2ccccc2)c1 (stereo not given) | 6.5µM | ? | 0 | - | - | 0
CCCCC[C@H](C)N1C[C@H](COCc2ccccc2)Oc2cc(N3CCC[C@H]3CO)ccc2S1(=O)=O | 21µM | ? | - | - | - | 0
O=C(NCc1ccc(F)c(F)c1)c1cccc2c(-c3cccnc3)coc12 | ? | ? | - | - | - | 0
O=C(N[C@@H]1COCC[C@@H]1Oc1ccc(F)cc1)c1cnc(C2CC2)nc1 | - | - | - | - | - | 0
CCOc1ccc(C(=O)Nc2nnc(C3=COCCO3)o2)cc1 | ? | ? | 0 | 2.5µM | 1µM | 0
CCCCc1ccc(NC(=S)NCCc2ccc(Cl)cc2)cc1 | - | - | - | - | - | 31.6µM
Cc1cc(C)cc(OCCCOc2cccc3cccnc23)c1 | 16.4µM | 29.1µM | 0 | ? | ? | 0
SMILES | TDP1 cell noCPT | TDP1 cell CPT | ELG1 DNA repair | RORgamma inh | Gal4-VP16 FLuc | 12-LOX inh
CCC1c2nccn2CCCN1C(=O)Cc1c(C)noc1C (stereo not given) | - | - | - | - | - | 0
CC(Nc1nc(-c2ccccc2)nc2ccccc12)c1ccccc1 (stereo not given) | ? | ? | ? | 0 | 0 | 0
Oc1cccc(-c2c3nc(c(-c4cccc(O)c4)c4ccc([nH]4)c(-c4cccc(O)c4)c4nc(c(-c5cccc(O)c5)c5ccc2[nH]5)CC4)C=C3)c1 | 19µM | 27µM | - | - | - | 3.6µM
NC(=O)c1nc(N2CCOCC2)nc(N2CCOCC2)n1 | 14µM | 14µM | 0 | 0 | 0 | 0
OCCCNc1nc(-c2ccc(Cl)cc2)nc2ccccc12 | ? | 0 | 0 | 0 | 0 | ?
Cc1ccc(Cl)cc1N1CCN(C(=O)CCNS(=O)(=O)c2ccc3[nH]c(=O)ccc3c2)CC1 | - | - | - | - | - | 0
c1ccc2c(-c3ccc4nncn4c3)cncc2c1 | ? | ? | - | - | - | 0
Cc1oc(-c2cccs2)nc1C(=O)NCC1CCN(C2CC2)C1 (stereo not given) | - | - | - | - | - | 0
